# The full list was thinned out, with hits kept by preference.
# FBPA Giardia inh = blocks Giardia fructose-bisphosphate aldolase activity | purified Giardia FBPA | A8B2U2 | Potency, µM (highest dose often 59.6 µM), actives largely listed as inhibitors | hit rate 0.71% among 290,000; note: nearly all actives have a fitted effect of over 55% in size
# Target sequence (A8B2U2 whole entry, looked up): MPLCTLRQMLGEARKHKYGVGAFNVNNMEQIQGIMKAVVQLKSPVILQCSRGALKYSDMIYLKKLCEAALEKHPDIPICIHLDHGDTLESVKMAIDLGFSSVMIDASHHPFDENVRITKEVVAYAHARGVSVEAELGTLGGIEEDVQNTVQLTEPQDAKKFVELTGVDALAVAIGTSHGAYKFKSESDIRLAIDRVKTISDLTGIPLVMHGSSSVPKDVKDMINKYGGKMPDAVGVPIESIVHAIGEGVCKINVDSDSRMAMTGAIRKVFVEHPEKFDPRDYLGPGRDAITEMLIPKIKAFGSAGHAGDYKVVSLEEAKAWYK
#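 Giardia FBPA (40 nM reagent) was preincubated 10 min at RT with compound (up to 57.5 uM final), then substrate plus GAPDH/TPI/NAD/arsenate coupling system with diaphorase/resazurin was added; resorufin fluorescence (525/598 nm) was read after 20 min.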
# Shiga inhibitor = Shiga toxin inhibition; Vero cells, Shiga toxin protein synthesis inhibition reporter; inhibition, % at 38.7 µM; hit rate 9.2% among 290,000; AID 2315; in the data active = inhibition mostly above about 28%, no sharp cut-off; inactive = mostly below about 43%
# LmPK inhibitor = LmPK (Leishmania mexicana) enzyme inhibition; Q27686; purified LmPK, Kinase-Glo ATP luminescence, 1 h; Potency, µM (doses to about 57.5 µM), actives largely listed as inhibitors; hit rate 0.37% among 290,000; AID 1721
#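 Kinase-Glo luminescence read after 1 h RT reaction of 0.1 nM LmPK with 0.5 mM PEP and 0.1 mM ADP. Activity scaled between uninhibited and enzyme-free controls.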
# Sm TGR block = blocks Schistosoma mansoni thioredoxin glutathione reductase; Q962Y6; purified TGR, DTNB reduction, TNB absorbance 405 nm; Potency, µM (series often up to 114 µM), actives largely listed as inhibitors; hit rate 3% among 360,000; note: nearly all actives have a fitted effect of over 60% in size
#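 Kinetic colorimetric format: TGR-catalysed, NADPH-driven DTNB reduction monitored via TNB absorbance. Enzyme dispensed at 20 nM; compound exposure 15 min at room temperature before reaction start.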
# TbPYK inhibitor = blocks Trypanosoma brucei pyruvate kinase. TbPYK enzyme, Kinase-Glo Plus ATP luminescence, 45 min. Potency, µM (series often up to 76.8 µM), actives largely listed as inhibitors. AID 624173. hit rate 0.12% among 410,000; note: nearly all actives have a fitted effect of over 50% in size
#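 TbPYK + substrate in 50 mM TEA pH 7.2, 100 mM KCl, 10 mM MgCl2, 0.05% BSA, 0.01% Tween-20; cpd pinned; ADP 130 uM final; 45 min RT; Kinase-Glo Plus 10 min; luminescence endpoint.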
# CHX counter = affects cycloheximide protein synthesis inhibition readout, counter-screen. max response, %. AID 2314. cell reporter, cycloheximide protein synthesis inhibition counterscreen. hit rate 12% among 300,000; in the data active = max response mostly above about 13%, no sharp cut-off; inactive = mostly below about 14%; note: read at 38.3 µM for the half of the compounds with a filed dose
# Hits are given with their value; 0 = inactive; ? = inconclusive; - = no result shown; [ ] = another dose, or the depositor's remark. Unless noted, calls come from the whole dose curve; as a rule, active = well fitted curve in the direction sought with a large enough effect; inconclusive = small, poorly fitted or top-dose-only effect, or another doubt; inactive = no such curve, though single readings can be large; an effect the other way counts as inactive or inconclusive.
SMILES,FBPA Giardia inh,Shiga inhibitor,LmPK inhibitor,Sm TGR block,TbPYK inhibitor,CHX counter
CCNC(=S)N/N=C/c1cc(C)n(-c2ccc(Cl)cc2)c1C,0,0,0,0,0,21.2
CC1CCN(C(=O)CSc2nc3ccccc3[nH]2)CC1,0,66,0,0,0,59
O=C(NCCc1cccs1)c1ccc(Cl)c(Cl)c1,0,72,0,0,0,44
CCCCC(=O)Nc1cccc(-c2nnc(-c3ccccc3)o2)c1,0,42.8,0,0,0,35.4
O=C(C1CC(c2ccccc2O)=NO1)N1CCCCC1 (stereo not drawn),0,133,0,0,0,48
COc1ccc(Cn2c(C(=O)O)c(CNCc3ccco3)c3ccc(OC)cc32)cc1,-,-,-,0,0,-
CC(C)c1ccc(NC(=O)CCCc2nc(-c3ccc(Cl)cc3)no2)cc1,-,-,-,0,0,-
COc1ccc(/C=C2\CCC(C3CCCC3)C2=O)cc1OC (stereo not drawn),0,49,0,0,0,36
N[C@@H](Cn1cc(F)c(=O)[nH]c1=O)C(=O)O,0,-,-,-,-,-
CCn1c(O)c(N=Nc2ccc3ccccc3n2)c2ccccc21,0,81.2,0,0,0,38.8
CCCCOc1ccc(C(=O)NCCc2ccccc2)cc1,0,91.4,0,0,0,41.8
Cc1ccc(N)c(N)c1,0,156.7,-,0,0,50.6
CC(=O)Nc1cc(-c2ccc(Cl)cc2)[nH]n1,0,0,0,0,0,44
CN(C)C(=O)c1cn(-c2ccccc2)nc1-c1cc2ccccc2o1,0,0,0,0,0,0
COCCn1cnc2c(c1=O)c1nc3ccccc3nc1n2/N=C/c1ccco1,0,0,0,45µM,0,0
Cc1cc(/C=N/n2cnnc2)c(C)n1-c1ccc(OCc2ccc(Cl)cc2Cl)cc1,0,0,0,0,0,0
CC1=NN(c2ccccc2)C(=O)/C1=C\c1cc(C)n(-c2ccccc2)c1C,0,0,0,0,0,0
O=C(NC1CCCC1)c1cc(-c2ccccc2O)on1,0,91,0,0,0,34
Oc1ccccc1CNc1ccc(OC(F)(F)F)cc1,0,55,0,0,0,35
Cc1ccc(C)c(-n2c(-c3cccnc3)n[nH]c2=S)c1,?,0,0,-,?,0
O=C(NC(=S)Nc1ccc(S(=O)(=O)Nc2nccs2)cc1)c1ccc(F)c(F)c1,0,0,0,?,0,0
CC(C)CC(=O)n1nc(-c2cccnc2)nc1NCc1ccc(F)cc1,-,-,-,0,0,-
Cc1nn(-c2ccccc2)nc1C(N)=O,0,0,0,0,0,0
CC(C)C(=O)NCCc1nc2ccccc2n1C,0,0,0,0,0,0
COc1ccc(N(CC(=O)NCc2ccccc2)S(C)(=O)=O)cc1,0,51.6,0,0,0,31.3
SMILES,FBPA Giardia inh,Shiga inhibitor,LmPK inhibitor,Sm TGR block,TbPYK inhibitor,CHX counter
CCOc1ccc(OCC(=O)Nc2ccccc2C(F)(F)F)cc1,0,0,0,-,0,23
O=C(CNCc1ccc(Cl)cc1)Nc1cc(S(=O)(=O)N2CCCC2)ccc1Cl,-,-,-,-,0,-
CC(C)N(CCO)C(=O)CCc1nnc(CCCc2ccccc2)o1,0,63,0,0,0,39
O=C(Oc1ccc2ccccc2c1)c1ccco1,0,0,0,0,0,20.0
COc1cccc2c(C)cc3nnc(SCC(=O)Nc4ccc(C)cc4)n3c12,-,-,-,0,0,-
O=C(Nc1ccc2nn(-c3ccccc3)nc2c1)c1cccnc1,0,0,0,0,0,22
OC(c1ccccc1)(c1nc(-c2cccc(F)c2)cs1)C(F)(F)F (stereo not drawn),-,-,-,-,0,-
CCC(C)NC(=O)Cn1ccc2cc(S(=O)(=O)N3CCCCC3)ccc21 (stereo not drawn),-,-,-,0,0,-
CCOC(=O)c1cc(C)n(-c2ccccc2)c1C,0,52,0,0,0,50
COC(=O)c1ccc2c(=O)n(C3CCCCC3)c(SCC#N)nc2c1,0,71,0,0,0,0
CCN(CC)C(=O)c1c(NC(=O)c2ccccc2)sc(C)c1C,0,0,0,0,0,0
COc1ccc2sc(N(CCN(C)C)C(=O)c3cc(Cl)sc3Cl)nc2c1,0,0,0[11.5 µM],0,0,0
CC(C)(C)c1cc(C(=O)N/N=C/c2ccc(-c3ccccc3[N+](=O)[O-])o2)n[nH]1,-,0,0,0,0,25.9
COc1cc(CNC(=O)c2sc3ncccc3c2-n2cccc2)cc(OC)c1OC,-,-,-,0,0,-
COc1ccc(OC)c(NC(=O)CCCOc2cc(=O)n(C)c3ccccc23)c1,-,-,-,0,0,-
C#CCNC(=O)C1=C[C@H](c2ccc(C(F)(F)F)cc2)C[C@H](OCCCCO)O1,?,0,0,13µM,0,8.6
Cn1cc(Cl)c(C(=O)N/N=C/c2ccc(OS(=O)(=O)c3ccccc3)cc2)n1,0,0,0,0,0,0
Cc1ccc(C)n1-c1ccccc1N,?,0,0,0,-,24
COc1ccccc1NC(=O)C1=C(C)Nc2nc(SCc3ccccc3)nn2C1c1cccnc1 (stereo not drawn),-,-,-,0,0,-
Cc1ccc(C(=O)n2nc(-c3ccccc3)nc2NCc2ccco2)cc1,0,0,0,0,0,19
CC1(C(=O)NCCOc2ccccc2Cl)CC1(Cl)Cl (stereo not drawn),0,0,0,0,0,0
CCN1CCN(c2ccc(NC(=O)C(C)C)cc2Cl)CC1,0,0,0,0,0,0
CCOC(=O)CSC1=NC(=O)/C(=C/c2ccc(Br)cc2)S1,0,60,0,3.2µM,0,30
C=CCn1c(SCc2ccc(C(=O)Nc3ccccc3)cc2)nnc1-c1ccccc1,0,0,0,0,0,19
Cc1ccc(/C=C/C(=O)OCC(=O)NC(C)C)o1,0,0,0,50.1µM,0,0
SMILES,FBPA Giardia inh,Shiga inhibitor,LmPK inhibitor,Sm TGR block,TbPYK inhibitor,CHX counter
O=C(Nc1ccccc1)C(=O)Nc1cccnc1,0,53,14µM,0,0,32
O=C(CSc1nnc(-c2ccccc2Cl)o1)Nc1ccccn1,0,73,0,0,0,48
O=C(CN1C(=O)COc2ccc(Cl)cc21)Nc1ccc(F)cc1,-,-,-,0,0,-
CN(C)CCCNc1c2c(nc3cc(-c4cccc(F)c4)nn13)CCC2,0,0,0,0,0,0
CC(C(=O)O)c1ccc(N2Cc3ccccc3C2=O)cc1 (stereo not drawn),0,72,?,0,0,0
CSc1ccc(-c2nnn(CC(=O)NCc3ccccc3)n2)cc1,0,0,0,0,0,11
O=C(c1cccc(Cl)c1)N1CCC(N2CCC(C(=O)N3CCCC3)CC2)CC1,0,0,0,0,0,21
CCOc1ccc(NC(=O)CC2C(=O)N(c3ccccc3)C(=O)N2CCc2ccc(OC)cc2)cc1 (stereo not drawn),-,-,-,0,0,-
COc1ccccc1/C=N/N1CCN(c2ccc(Cl)cc2)CC1,0,-,0,0,0,0
